Screening data deposited in PubChem BioAssay by Broad Institute.
STAT3 SMM: binds human STAT3 on microarray. P40763. Small molecule microarray, His-STAT3 binding, anti-His fluorescence. calls only. 0.2% of 17,000 active;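 active means compounds whose four printed spots each show fluorescence over background unusually high for their array block, chance value under 7%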
Target sequence (P40763 whole entry, looked up): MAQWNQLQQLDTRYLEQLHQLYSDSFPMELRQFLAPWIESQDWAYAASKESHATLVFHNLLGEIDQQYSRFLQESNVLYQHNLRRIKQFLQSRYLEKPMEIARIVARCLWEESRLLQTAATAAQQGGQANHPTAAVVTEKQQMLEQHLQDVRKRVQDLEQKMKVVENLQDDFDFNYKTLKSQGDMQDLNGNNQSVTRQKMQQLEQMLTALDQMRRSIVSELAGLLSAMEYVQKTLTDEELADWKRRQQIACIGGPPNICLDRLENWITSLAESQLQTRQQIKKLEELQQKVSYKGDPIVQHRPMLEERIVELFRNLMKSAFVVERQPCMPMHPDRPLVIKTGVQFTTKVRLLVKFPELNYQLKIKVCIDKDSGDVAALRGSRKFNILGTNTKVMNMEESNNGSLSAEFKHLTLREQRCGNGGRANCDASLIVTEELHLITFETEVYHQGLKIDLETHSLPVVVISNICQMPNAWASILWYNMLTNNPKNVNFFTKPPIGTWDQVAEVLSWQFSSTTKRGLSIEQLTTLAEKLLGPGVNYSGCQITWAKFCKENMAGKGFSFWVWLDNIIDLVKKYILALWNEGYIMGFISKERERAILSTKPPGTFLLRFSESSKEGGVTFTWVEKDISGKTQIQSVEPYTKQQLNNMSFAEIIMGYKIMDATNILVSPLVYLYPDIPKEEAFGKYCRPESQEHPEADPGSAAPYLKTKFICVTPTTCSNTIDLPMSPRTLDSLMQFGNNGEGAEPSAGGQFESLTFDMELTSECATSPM
mut p53 react: restores mutant p53 pathway signaling in SW480 cells; SW480 PUMA-promoter luciferase, p53 mutant reactivation; activation, % at 9.98 µM; 1.5% of 28,000 active; AID 624151; in the data active means activation above about 52%
c-Myc SMM: binds human c-Myc on microarray; small molecule microarray, His-c-Myc binding, anti-His fluorescence; calls only; 1.5% of 17,000 active;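 active means spot fluorescence over background with P-value below 7% in all four replicate spots, showing protein binding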
p53 mut binder: binds human mutant p53 on microarray; calls only; small molecule microarray binding, anti-GST fluorescence; 0.4% of 17,000 active; AID 624136;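 active means compounds whose four printed spots each glow above background more than chance allows, each with a p-value under 7%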
NFkB SMM: NF-kappa-B p105 (human) binding | 1.3% of 17,000 active | Small molecule microarray, anti-His fluorescence binding | calls only;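 active means spot fluorescence over background significantly raised, with a chance value under 7% in all four replicate spots of the compound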;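 further: probe protein is his-tagged human p50 processed subunit at 1 µg/ml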
Numbers stand for hits; 0 = inactive; ? = inconclusive; - = not tested or not shown; + = active, no number. Compounds with a hit are over-represented: about 2.6% of the library has one in this group of screens.

SMILES | STAT3 SMM | mut p53 react | c-Myc SMM | p53 mut binder | NFkB SMM
CCOc1cc(CO)c(Br)cc1OCC(=O)O | 0 | 0 | + | 0 | 0
S=C(NCC1CCCO1)Nc1cnn(Cc2ccc(Cl)cc2)c1 (centres undefined) | 0 | 0 | + | 0 | 0
C[C@H](CO)N1C[C@H](C)[C@H](CN(C)C(=O)C2CCCCC2)OCCCC[C@H](C)Oc2ccc(NS(=O)(=O)c3ccccc3)cc2C1=O | + | 0 | 0 | 0 | 0
CS(=O)(=O)N(CC(=O)Nc1cc(Cl)ccc1Cl)c1cc(Cl)c(Cl)cc1Cl | 0 | 0 | 0 | 0 | 0
Cc1occc1-c1nnc2sc(-c3ccc(-c4ccccc4[N+](=O)[O-])o3)nn12 | 0 | ? | 0 | + | 0
CCn1c(SCC(=O)Nc2ccc(I)cc2C)nnc1-c1ccccc1 | - | 0 | - | - | -
CC(C)OC(=O)CSc1nc2c(cc1C#N)CCCCC2 | - | 98 | - | - | -
O=C(O)CCn1nc(-c2ccc(F)cc2)ccc1=O | - | 0 | - | - | -
COc1ccc(NC(=O)c2ccc(OC(C)C(=O)O)cc2)cc1Cl (centres undefined) | 0 | 0 | 0 | 0 | +
COc1ccc(NC(=O)CNC(=O)c2cccc(C)c2)cc1 | - | 0 | - | - | -
O=C(COc1ccc(Br)cc1Cl)Nc1ccccc1CO | - | 75 | - | - | -
Cc1ccc2nc(-c3ccc(C)c(NC(=O)COc4ccc([N+](=O)[O-])cc4)c3)oc2c1 | - | 90.7 | - | - | -
Cc1cc(=O)[nH]c(SCCOc2ccc(Br)cc2Cl)n1 | - | 80.5 | - | - | -
O=C(NCc1ccccn1)Nc1ccc(F)cc1F | 0 | 0 | 0 | 0 | 0
O=C1c2cccc3cccc(c23)C(=O)N1CCCSc1n[nH]c(-c2ccc(F)cc2)n1 | - | 55.4 | - | - | -
Cc1ccc(Cl)cc1NC(=O)CSc1nc2c(c(C(F)(F)F)c1C#N)CCCC2 | - | 0 | - | - | -
COc1ccc(S(=O)(=O)Nc2cccc3c2O[C@H](CN(C)Cc2ccc(C(F)(F)F)cc2)[C@@H](C)CN([C@@H](C)CO)C3=O)cc1 | 0 | 0 | 0 | 0 | 0
CC1OC(O[C@H]2CC[C@@]3(C)C(CC[C@]4(C)C3CC=C3[C@@H]5CC(C)(C)C[C@@H](O)[C@]5(C)CC[C@]34C)[C@@]2(C)CO)C(OC2OC(C(=O)O)C(O)C(O)C2OC2OCC(O)C(O)C2O)C(O)C1O (some centres undefined) | 0 | 0 | 0 | 0 | 0
O=C(COc1ccc(Br)cc1)Nc1cccc(-c2nc3ncccc3o2)c1 | - | 73 | - | - | -
Cc1cc(C)n2nc(SCC(=O)c3ccc4c5c(cccc35)CC4)nc2n1 | 0 | 0 | 0 | 0 | 0
C=CCOC(=O)[C@H]1[C@@H]2C(=O)O[C@@H](c3ccccc3)[C@@H](c3ccccc3)N2[C@@H](c2ccc(OCCOC(=O)[C@@H]3C[C@@H]4C(=O)N[C@@H](Cc5ccccc5)C(=O)N4[C@@H]3c3cccc(OCCO)c3)cc2)[C@]12C(=O)Nc1ccccc12 | 0 | - | 0 | 0 | +
Cc1cc(Cl)cc(Cl)c1OCC(=O)Nc1ccc(Cl)c(-c2nc3ncccc3o2)c1 | - | 0 | - | - | -
Cn1c(SCC(=O)Nc2cccc(Br)c2)nnc1-c1cccs1 | - | 0 | - | - | -
CCOC(=O)c1cnc2c(C)c(C)ccc2c1NCCN(C)C | 0 | 0 | 0 | + | 0
c1ccc(-c2noc(COc3cccc4ccccc34)n2)nc1 | - | 87 | - | - | -
SMILES | STAT3 SMM | mut p53 react | c-Myc SMM | p53 mut binder | NFkB SMM
C=C[C@@]1(C)C[C@@]2(OC[C@@]3(C)O[C@@H]23)Oc2c1c(=O)oc1cccc(C)c21 | 0 | 0 | 0 | 0 | 0
Cn1c(SCCCN2C(=O)c3cccc4cccc(c34)C2=O)nnc1-c1cccs1 | - | 0 | - | - | -
c1ccc(Cn2c(SCCN3CCOCC3)nc3ccccc32)cc1 | 0 | 0 | + | 0 | 0
COc1ccc(S(=O)(=O)Nc2cccc3c2O[C@@H](CN(C)Cc2ccc(C(F)(F)F)cc2)[C@H](C)CN([C@H](C)CO)C3=O)cc1 | + | 0 | 0 | 0 | 0
Cc1cc([N+](=O)[O-])nn1CC(=O)Nc1cc(Cl)cc(Cl)c1 | - | 0 | - | - | -
Cc1ccnc(SCC(=O)Nc2ccc(Cl)cc2Cl)n1 | - | 52.2 | - | - | -
O=C(NCCCN1CCCC1=O)c1cc(-c2ccccc2)nc2ccccc12 | - | 0 | - | - | -
O=C(COc1ccc(Br)cc1C(=O)Nc1ccc(Cl)cc1)NC1CC1 | - | 0 | - | - | -
O=C1c2cccc3cccc(c23)C(=O)N1CCCSc1ncn[nH]1 | 0 | 0 | + | 0 | 0
Cc1noc(C)c1S(=O)(=O)N(C)C[C@H]1OCCCC[C@@H](C)Oc2ccc(N(C)C)cc2C(=O)N([C@@H](C)CO)C[C@@H]1C | + | 0 | + | 0 | +
O=C(COc1ccc(Br)cc1)Nc1cccc2ncccc12 | - | 0 | - | - | -
Cc1ccc(Nc2nc(N)nc(CN3CCN(C(c4ccccc4)c4ccccc4)CC3)n2)cc1 | - | 0 | - | - | -
CC(=O)Cc1ccccc1OCC(=O)O | 0 | 0 | + | 0 | +
C[C@@H]1CN([C@H](C)CO)C(=O)c2cccc(NC(=O)Nc3ccc(C(F)(F)F)cc3)c2O[C@H]1CN(C)C(=O)NC1CCCCC1 | + | 0 | + | 0 | +
COc1ccc(C2CC(=O)c3c(O)cc(O)cc3O2)cc1O (centres undefined) | 0 | 62.8 | 0 | 0 | 0
CCc1ccc(OCC(=O)Nc2ccccc2C(=O)OC)c(Br)c1 | - | 58.7 | - | - | -
Cc1cc(C)c(OCC(=O)Nc2cccc(NC(=O)c3ccccc3C)c2)c(Br)c1 | - | 0 | - | - | -
CC(C)NC(=O)N(C)C[C@@H]1OCCCC[C@H](C)Oc2ccc(NC(=O)Nc3ccc(C(F)(F)F)cc3)cc2C(=O)N([C@H](C)CO)C[C@@H]1C | 0 | 0 | + | 0 | +
COc1ccc2[nH]cc(CCNC(=O)Nc3ccc(Cl)c(Cl)c3)c2c1 | - | 0 | - | - | -
COc1ccc(S(=O)(=O)N(C)CC(=O)O)cc1 | 0 | 0 | + | 0 | 0
CS(=O)(=O)N(CC(=O)Nc1ccccc1Sc1ccccc1)c1cccc(C(F)(F)F)c1 | - | 0 | - | - | -
C[C@@H]1CCCCO[C@@H](CN(C)C(=O)CCC(F)(F)F)[C@H](C)CN([C@@H](C)CO)C(=O)c2cc(NC(=O)Cc3ccccc3)ccc2O1 | 0 | 0 | 0 | 0 | 0
COC(=O)c1cn(CCCNC(=O)[C@H](Cc2ccccc2)NS(=O)(=O)c2ccc(C)cc2)nn1 | 0 | - | 0 | 0 | 0
Cc1sc2ncnc(SCC(=O)C(C)(C)C)c2c1C | - | 60 | - | - | -
C[C@@H]1CCCCO[C@H](CN(C)C(=O)CCC(F)(F)F)[C@H](C)CN([C@@H](C)CO)C(=O)c2cc(NC(=O)CCC(F)(F)F)ccc2O1 | 0 | 0 | 0 | 0 | +
